Measurements published in article PMC7862700, “An all-to-all approach to the identification of sequence-specific readers for epigenetic DNA modifications on cytosine”.

Legend:
Assay in all cases: DAPPL (digital affinity profiling via proximity ligation, sequencing); 10 mM Tris-HCl pH 7.5, 50 mM NaCl, 1 mM DTT, 4% glycerol, room temperature, 30 min; GST-TFs on glutathione beads, 16-mer random dsDNA library, 0.1% formaldehyde crosslink after washing; high values mean tight binding
Settings in all cases: protein: recombinant; tags: N-terminal GST; dsDNA, one strand shown
ERF = molecular target: T1, ERF (Homo sapiens, UniProt P50548 1-548)
T1 sequence: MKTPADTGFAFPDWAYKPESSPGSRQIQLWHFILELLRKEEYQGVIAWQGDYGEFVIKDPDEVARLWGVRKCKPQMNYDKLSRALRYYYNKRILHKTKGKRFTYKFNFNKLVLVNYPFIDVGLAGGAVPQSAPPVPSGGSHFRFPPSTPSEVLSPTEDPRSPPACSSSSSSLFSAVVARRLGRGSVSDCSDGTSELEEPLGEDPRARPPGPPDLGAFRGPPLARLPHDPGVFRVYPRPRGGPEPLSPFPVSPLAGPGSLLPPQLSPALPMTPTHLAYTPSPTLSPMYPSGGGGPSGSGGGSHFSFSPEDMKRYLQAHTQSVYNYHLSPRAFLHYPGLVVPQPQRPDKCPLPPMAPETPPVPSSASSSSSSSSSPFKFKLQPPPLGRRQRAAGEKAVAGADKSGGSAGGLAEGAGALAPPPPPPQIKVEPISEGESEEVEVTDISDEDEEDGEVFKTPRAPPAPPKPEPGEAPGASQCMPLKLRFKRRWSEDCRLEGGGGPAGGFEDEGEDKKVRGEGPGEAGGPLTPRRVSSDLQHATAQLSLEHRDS
Method in brief: (§1)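 Binding signal is each hexamer's read frequency for a factor divided by its frequency in the tag-only sample. The factors were GST-fused human transcription factors from yeast, captured on glutathione beads, DNA-barcoded and pooled with that sample. Pools were incubated with 200 nmole of a random double-stranded 16-mer DNA library in Tris/NaCl/DTT/glycerol buffer at room temperature for 30 min, then washed, crosslinked with 0.1% formaldehyde, proximity-ligated with BsaI/T4 ligase (1 h, 37 °C), PCR-amplified and sequenced on an Illumina NextSeq500.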

ETV3L = molecular target: T2, ETV3L (Homo sapiens, UniProt Q6ZN32 1-361)
T2 sequence: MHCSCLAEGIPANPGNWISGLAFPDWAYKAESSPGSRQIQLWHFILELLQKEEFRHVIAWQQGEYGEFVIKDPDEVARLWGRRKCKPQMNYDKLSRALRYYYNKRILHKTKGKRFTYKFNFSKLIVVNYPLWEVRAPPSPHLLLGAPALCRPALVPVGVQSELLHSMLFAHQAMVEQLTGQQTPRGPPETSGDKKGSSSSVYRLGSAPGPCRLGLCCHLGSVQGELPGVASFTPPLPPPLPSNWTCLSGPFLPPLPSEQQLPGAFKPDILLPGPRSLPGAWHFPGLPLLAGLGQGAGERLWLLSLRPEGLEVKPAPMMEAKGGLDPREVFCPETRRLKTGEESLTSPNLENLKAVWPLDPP
Method in brief: as §1

ETS2 = molecular target: T3, ETS2 (Homo sapiens, UniProt P15036 1-469)
T3 sequence: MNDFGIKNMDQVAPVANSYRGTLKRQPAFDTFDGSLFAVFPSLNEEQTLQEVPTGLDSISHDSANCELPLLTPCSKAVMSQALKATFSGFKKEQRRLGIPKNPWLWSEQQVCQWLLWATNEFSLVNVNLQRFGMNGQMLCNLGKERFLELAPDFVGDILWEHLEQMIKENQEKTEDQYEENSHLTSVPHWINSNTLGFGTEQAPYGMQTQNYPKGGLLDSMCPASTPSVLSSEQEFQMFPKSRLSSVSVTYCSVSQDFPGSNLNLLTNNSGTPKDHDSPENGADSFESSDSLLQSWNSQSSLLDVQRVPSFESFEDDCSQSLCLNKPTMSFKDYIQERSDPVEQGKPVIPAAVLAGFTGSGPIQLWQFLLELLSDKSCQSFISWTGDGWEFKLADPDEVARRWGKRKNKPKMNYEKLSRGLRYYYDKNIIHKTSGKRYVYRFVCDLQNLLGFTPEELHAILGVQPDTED
Method in brief: as §1

SPDEF = molecular target: T4, SPDEF (Homo sapiens, UniProt O95238 1-335)
T4 sequence: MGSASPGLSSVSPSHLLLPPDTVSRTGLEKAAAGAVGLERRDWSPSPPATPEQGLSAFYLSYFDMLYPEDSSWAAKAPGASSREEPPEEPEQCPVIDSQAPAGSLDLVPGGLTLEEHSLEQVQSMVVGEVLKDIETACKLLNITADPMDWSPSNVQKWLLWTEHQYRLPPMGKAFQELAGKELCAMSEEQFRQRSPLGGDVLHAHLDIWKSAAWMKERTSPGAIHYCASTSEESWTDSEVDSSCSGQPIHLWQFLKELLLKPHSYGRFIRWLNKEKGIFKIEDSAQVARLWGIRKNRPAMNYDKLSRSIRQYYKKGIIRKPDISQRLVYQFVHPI
Method in brief: as §1

ETV7 = molecular target: T5, ETV7 (Homo sapiens, UniProt Q9Y603 1-341)
T5 sequence: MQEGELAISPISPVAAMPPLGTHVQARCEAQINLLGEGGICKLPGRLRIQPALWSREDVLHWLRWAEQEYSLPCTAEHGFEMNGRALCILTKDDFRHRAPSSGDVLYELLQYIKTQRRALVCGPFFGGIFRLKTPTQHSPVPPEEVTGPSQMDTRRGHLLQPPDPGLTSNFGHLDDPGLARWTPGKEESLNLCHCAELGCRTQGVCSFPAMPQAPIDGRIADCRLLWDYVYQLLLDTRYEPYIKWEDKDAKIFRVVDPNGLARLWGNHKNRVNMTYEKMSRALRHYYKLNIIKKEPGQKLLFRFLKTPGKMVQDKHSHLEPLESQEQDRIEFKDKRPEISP
Method in brief: as §1

ELF5 = molecular target: T6, ELF5 (Homo sapiens, UniProt Q9UKW6-2 1-255)
T6 sequence: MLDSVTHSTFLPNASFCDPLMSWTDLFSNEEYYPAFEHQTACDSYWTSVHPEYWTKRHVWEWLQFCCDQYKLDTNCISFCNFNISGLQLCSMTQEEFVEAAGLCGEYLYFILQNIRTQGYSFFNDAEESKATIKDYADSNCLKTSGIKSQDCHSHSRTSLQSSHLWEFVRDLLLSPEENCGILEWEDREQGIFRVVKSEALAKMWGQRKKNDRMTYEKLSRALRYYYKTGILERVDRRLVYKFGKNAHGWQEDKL
Method in brief: as §1

ETV3 = molecular target: T7, ETV3 (Homo sapiens, UniProt P41162-2 1-143)
T7 sequence: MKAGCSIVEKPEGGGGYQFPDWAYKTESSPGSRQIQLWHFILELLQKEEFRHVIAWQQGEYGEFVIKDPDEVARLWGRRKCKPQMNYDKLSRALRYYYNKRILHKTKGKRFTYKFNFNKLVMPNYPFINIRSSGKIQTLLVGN
Method in brief: as §1

ETV6 = ETV6 (Homo sapiens, UniProt P41212 1-452)
Sequence of ETV6 (P41212 whole entry): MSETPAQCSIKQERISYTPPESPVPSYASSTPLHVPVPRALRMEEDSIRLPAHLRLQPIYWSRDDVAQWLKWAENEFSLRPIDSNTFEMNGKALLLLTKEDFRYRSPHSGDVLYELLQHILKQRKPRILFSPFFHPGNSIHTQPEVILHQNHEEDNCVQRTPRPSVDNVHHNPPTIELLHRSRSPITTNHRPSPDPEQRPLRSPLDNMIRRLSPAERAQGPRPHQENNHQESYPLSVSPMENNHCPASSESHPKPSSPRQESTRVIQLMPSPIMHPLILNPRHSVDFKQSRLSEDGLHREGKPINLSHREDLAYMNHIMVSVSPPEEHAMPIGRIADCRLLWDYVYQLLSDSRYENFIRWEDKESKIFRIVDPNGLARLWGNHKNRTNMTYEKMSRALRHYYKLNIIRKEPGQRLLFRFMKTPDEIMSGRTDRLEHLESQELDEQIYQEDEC
Method in brief: as §1

| Sequence | binding signal (ERF) | binding signal (ETV3L) | binding signal (ETS2) | binding signal (SPDEF) | binding signal (ETV7) | binding signal (ELF5) | binding signal (ETV3) | binding signal (ETV6) |
| --- | --- | --- | --- | --- | --- | --- | --- | --- |
| GTACAT | 1.36 fold enrichment (6-mer frequency, TF over GST control) | 1.32 fold enrichment (6-mer frequency, TF over GST control) | 1.36 fold enrichment (6-mer frequency, TF over GST control) | 2.06 fold enrichment (6-mer frequency, TF over GST control) | 1.53 fold enrichment (6-mer frequency, TF over GST control) | 1.3 fold enrichment (6-mer frequency, TF over GST control) | 1.34 fold enrichment (6-mer frequency, TF over GST control) | 1.4 fold enrichment (6-mer frequency, TF over GST control) |
| ATAGTT | 1.23 fold enrichment (6-mer frequency, TF over GST control) | 1.27 fold enrichment (6-mer frequency, TF over GST control) | 1.18 fold enrichment (6-mer frequency, TF over GST control) | 1.12 fold enrichment (6-mer frequency, TF over GST control) | 1.19 fold enrichment (6-mer frequency, TF over GST control) | 1.12 fold enrichment (6-mer frequency, TF over GST control) | 1.31 fold enrichment (6-mer frequency, TF over GST control) | 1.21 fold enrichment (6-mer frequency, TF over GST control) |
| TCGCAA | 1.27 fold enrichment (6-mer frequency, TF over GST control) | 1.1 fold enrichment (6-mer frequency, TF over GST control) | 1.05 fold enrichment (6-mer frequency, TF over GST control) | 1.09 fold enrichment (6-mer frequency, TF over GST control) | 1.01 fold enrichment (6-mer frequency, TF over GST control) | 1.06 fold enrichment (6-mer frequency, TF over GST control) | 1.13 fold enrichment (6-mer frequency, TF over GST control) | 1.09 fold enrichment (6-mer frequency, TF over GST control) |
| ACTTAC | 1.08 fold enrichment (6-mer frequency, TF over GST control) | 1.09 fold enrichment (6-mer frequency, TF over GST control) | 1.14 fold enrichment (6-mer frequency, TF over GST control) | 1.13 fold enrichment (6-mer frequency, TF over GST control) | 1.14 fold enrichment (6-mer frequency, TF over GST control) | 1.21 fold enrichment (6-mer frequency, TF over GST control) | 1.09 fold enrichment (6-mer frequency, TF over GST control) | 1.13 fold enrichment (6-mer frequency, TF over GST control) |
| CGGAAA | 1.77 fold enrichment (6-mer frequency, TF over GST control) | 2.05 fold enrichment (6-mer frequency, TF over GST control) | 2.07 fold enrichment (6-mer frequency, TF over GST control) | 2.03 fold enrichment (6-mer frequency, TF over GST control) | 1.97 fold enrichment (6-mer frequency, TF over GST control) | 2.58 fold enrichment (6-mer frequency, TF over GST control) | 2.26 fold enrichment (6-mer frequency, TF over GST control) | 2.53 fold enrichment (6-mer frequency, TF over GST control) |
| CCTATT | 1.6 fold enrichment (6-mer frequency, TF over GST control) | 1.64 fold enrichment (6-mer frequency, TF over GST control) | 1.49 fold enrichment (6-mer frequency, TF over GST control) | 1.51 fold enrichment (6-mer frequency, TF over GST control) | 1.52 fold enrichment (6-mer frequency, TF over GST control) | 1.53 fold enrichment (6-mer frequency, TF over GST control) | 1.52 fold enrichment (6-mer frequency, TF over GST control) | 1.59 fold enrichment (6-mer frequency, TF over GST control) |
| GTTCAA | 1.14 fold enrichment (6-mer frequency, TF over GST control) | 1.19 fold enrichment (6-mer frequency, TF over GST control) | 1.14 fold enrichment (6-mer frequency, TF over GST control) | 1.22 fold enrichment (6-mer frequency, TF over GST control) | 1.03 fold enrichment (6-mer frequency, TF over GST control) | 1.12 fold enrichment (6-mer frequency, TF over GST control) | 1.15 fold enrichment (6-mer frequency, TF over GST control) | 1.16 fold enrichment (6-mer frequency, TF over GST control) |
| GTACTC | 1.06 fold enrichment (6-mer frequency, TF over GST control) | 1.15 fold enrichment (6-mer frequency, TF over GST control) | 1.13 fold enrichment (6-mer frequency, TF over GST control) | 1.02 fold enrichment (6-mer frequency, TF over GST control) | 1 fold enrichment (6-mer frequency, TF over GST control) | 1.12 fold enrichment (6-mer frequency, TF over GST control) | 1.11 fold enrichment (6-mer frequency, TF over GST control) | 1.14 fold enrichment (6-mer frequency, TF over GST control) |
| ATCTCA | 1.07 fold enrichment (6-mer frequency, TF over GST control) | 1.13 fold enrichment (6-mer frequency, TF over GST control) | 1.14 fold enrichment (6-mer frequency, TF over GST control) | 1.07 fold enrichment (6-mer frequency, TF over GST control) | 1.15 fold enrichment (6-mer frequency, TF over GST control) | 1.09 fold enrichment (6-mer frequency, TF over GST control) | 1.13 fold enrichment (6-mer frequency, TF over GST control) | 1.11 fold enrichment (6-mer frequency, TF over GST control) |
| CGACAT | 1.34 fold enrichment (6-mer frequency, TF over GST control) | 1.22 fold enrichment (6-mer frequency, TF over GST control) | 1.32 fold enrichment (6-mer frequency, TF over GST control) | 1.4 fold enrichment (6-mer frequency, TF over GST control) | 1.23 fold enrichment (6-mer frequency, TF over GST control) | 1.33 fold enrichment (6-mer frequency, TF over GST control) | 1.37 fold enrichment (6-mer frequency, TF over GST control) | 1.42 fold enrichment (6-mer frequency, TF over GST control) |
| CCACTC | 1.13 fold enrichment (6-mer frequency, TF over GST control) | 1.28 fold enrichment (6-mer frequency, TF over GST control) | 1.21 fold enrichment (6-mer frequency, TF over GST control) | 1.26 fold enrichment (6-mer frequency, TF over GST control) | 1.21 fold enrichment (6-mer frequency, TF over GST control) | 1.19 fold enrichment (6-mer frequency, TF over GST control) | 1.14 fold enrichment (6-mer frequency, TF over GST control) | 1.13 fold enrichment (6-mer frequency, TF over GST control) |
